The source of these data is PubChem BioAssay (NCATS).

SMILES strings stand for the structures.

This test can be described thus: qHTS profiling of the MIPE4 collection as inhibitors of Plasmodium falciparum (3D7) proliferation (AID 743344).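 Further: scaled between DMSO vehicle wells and 0.29 µM artemisinin as full inhibition.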 To be noted: P. falciparum 3D7 in erythrocytes, SYBR Green DNA fluorescence, 72 h; at 28.5 µM unless noted. The source says:
Plasmodium falciparum is a virulent malarial parasite that kills 1-2 million people worldwide each year. Transmitted by mosquitoes, the sporozoite form of the parasite enters the blood stream to infect hepatocytes, where they become merozoites that infect red blood cells (erythrocytes). Within erythrocytes, merozoites begin a […] cycle of growth and division, after which the parasite is released to infect new red blood cells. Gametocytes, which form within erythrocytes as well, circulate in the bloodstream and are ingested by the mosquito, thereby completing the life cycle. To profile malarial isolates for differential chemical responses and to identify inhibitors of malarial growth, an assay that measures P. falciparum growth and replication within erythrocytes was employed. This assay uses a DNA binding fluorescent dye (SYBR Green) to detect parasite DNA following cell lysis. Because mature erythrocytes lack DNA, only Plasmodium-derived DNA is detected.
The SYBR Green viability assay was adapted from a method described previously (Plouffe et al., 2008). For screening 3 ul culture medium was dispensed into 1536 well black clear bottom plates (Aurora Biotechnologies) using a Multidrop Combi (Thermo Fisher Scientific Inc.), 23 nL compounds in DMSO were added by a pin tool (Kalypsys), and 5 ul of erythrocytes infected with P. falciparum (0.3% parasitemia, 2.5% hematocrit final concentration) were added. The plates were incubated at 37 C in a humidified incubator in 5% CO2 for 72 h, and 2 ul lysis buffer (20 mM Tris HCl, 10 mM EDTA, 0.16% saponin, 1.6% triton X, 10X SYBR Green I supplied as 10,000X […] by Invitrogen) was added to each well. The plates were mixed for 25 sec with gentle shaking and incubated overnight at room temperature in the dark. The following morning, fluorescence intensity at 485(14) nm excitation and 535(25) nm emission wavelengths was measured on an EnVision (Perkin Elmer) plate reader. Plate reads were normalized relative to the control inhibitor (0.29 uM artemisinin) and vehicle (DMSO) wells present on each plate and then corrected by an algorithm using vehicle-only control plates at the beginning and end of the compound plate stack.
The molecule `OCCN1CCN(CCCN2c3ccccc3Sc3ccc(C(F)(F)F)cc32)CC1` returned a parasite growth, % of DMSO control of 7.22%.
`Cn1ccc2cc3c(cc21)CCN3C(=O)Nc1cccnc1` showed a parasite growth, % of DMSO control of 23.4%.
Molecule `CC(=O)OCC(CCn1cnc2cnc(N)nc21)COC(C)=O` came in with a parasite growth, % of DMSO control of 99.1%.
The molecule `CC(COc1ccccc1)N(CCCl)Cc1ccccc1` (stereo not given) displayed a parasite growth, % of DMSO control of 90.3%.
Molecule `CC(C)NCC(O)COc1ccc(CCOCC2CC2)cc1` (stereo not given) yielded a parasite growth, % of DMSO control of 77%.
Regarding `Nc1ccn([C@H]2CC[C@@H](CO)O2)c(=O)n1`, the parasite growth, % of DMSO control amounted to 114%.
Under `COc1cc2nc(N3CCN(C(=O)C4COc5ccccc5O4)CC3)nc(N)c2cc1OC` (stereo not given) stands 5.44%; under `O=C1N(c2ccccc2)c2ccccc2C1(Cc1ccncc1)Cc1ccncc1`, 105%.
Under `CCCCc1oc2ccccc2c1C(=O)c1cc(I)c(OCCN(CC)CC)c(I)c1` stands 6.22%; under `Cc1cnc(C(=O)NCCc2ccc(S(=O)(=O)NC(=O)NC3CCCCC3)cc2)cn1`, 7.98%; under `Cc1ccccc1N1C(=O)c2cc(S(N)(=O)=O)c(Cl)cc2NC1C` (stereo not given), 92.5%.
With `Nc1nc2c(ncn2COC(CO)CO)c(=O)[nH]1`, the parasite growth, % of DMSO control stood at 91.1%.
Regarding `C[C@H]1c2cccc(O)c2C(O)=C2C(=O)[C@]3(O)C(O)=C(C(N)=O)C(=O)[C@@H](N(C)C)[C@@H]3[C@@H](O)[C@@H]21`, the parasite growth, % of DMSO control came out at 6.81%.
The molecule `COc1ccc2c(c1)c(CC(=O)O)c(C)n2C(=O)c1ccc(Cl)cc1` showed a parasite growth, % of DMSO control of 55.7%.
On to `NCCc1cnc[nH]1`, for which the parasite growth, % of DMSO control came out at 95.8%.
Regarding `Cn1cnc2c1c(=O)[nH]c(=O)n2C`, the parasite growth, % of DMSO control turned out to be 8.09%.
For `N[C@@H](Cc1c[nH]c2ccc(O)cc12)C(=O)O`, the parasite growth, % of DMSO control stood at 101%.
`CCc1cccc2c3c([nH]c12)C(CC)(CC(=O)O)OCC3` (stereo not given) gave a parasite growth, % of DMSO control of 71%.
`CN(C)C(=N)N=C(N)N` gave a parasite growth, % of DMSO control of 97.5%.
Under `COc1ccccc1N1CCN(CC(O)COc2cccc3ccccc23)CC1` (stereo not given) stands 64.9%.
`COc1ccccc1OCC(O)CN1CCN(CC(=O)Nc2c(C)cccc2C)CC1` (stereo not given): the parasite growth, % of DMSO control is 126%.
The molecule `Nc1nnc(-c2cccc(Cl)c2Cl)c(N)n1` registered a parasite growth, % of DMSO control of 93.8%.
Then `CCCNCC(O)COc1ccccc1C(=O)CCc1ccccc1` (stereo not given), with 5.54%; and `CN(CCOc1ccc(NS(C)(=O)=O)cc1)CCc1ccc(NS(C)(=O)=O)cc1`, with 115%.
Then `Cc1ccc(-c2cc(C(F)(F)F)nn2-c2ccc(S(N)(=O)=O)cc2)cc1`, with 21.9%.
For the molecule `CC#C[C@]1(O)CC[C@H]2[C@@H]3CCC4=CC(=O)CCC4=C3[C@@H](c3ccc(N(C)C)cc3)C[C@@]21C`, the parasite growth, % of DMSO control is 7.43%.
`O=c1c(O)c(-c2ccc(O)c(O)c2)oc2cc(O)cc(O)c12` came in with a parasite growth, % of DMSO control of 12.8%.
`CCC1(C)CC(=O)NC1=O` (stereo not given) came in with a parasite growth, % of DMSO control of 99.5%.
`CC(C)Cc1ccc(C(C)C(=O)O)cc1` (stereo not given) registered a parasite growth, % of DMSO control of 112% [at 9.64 µM].
`CC12CC3CC(C)(C1)CC(N)(C3)C2` yielded a parasite growth, % of DMSO control of 176%.
Take `CN(Cc1cnc2nc(N)nc(N)c2n1)c1ccc(C(=O)N[C@@H](CCC(=O)O)C(=O)O)cc1`: the parasite growth, % of DMSO control amounted to 8.82%.
`O=C(c1ccc(F)cc1)C1CCN(CCn2c(=O)[nH]c3ccccc3c2=O)CC1` came in with a parasite growth, % of DMSO control of 109%.
The molecule `Clc1ccccc1C(c1ccccc1)(c1ccccc1)n1ccnc1` gave a parasite growth, % of DMSO control of 4.91%.
Take `COc1ccccc1OCCNCC(O)COc1cccc2[nH]c3ccccc3c12` (stereo not given): the parasite growth, % of DMSO control turned out to be 16.5%.
`CN(C)CCC=C1c2ccccc2C=Cc2ccccc21` returned a parasite growth, % of DMSO control of 58.1%.
Then `CC[C@@]1(O)C(=O)OCc2c1cc1n(c2=O)Cc2cc3c(CN(C)C)c(O)ccc3nc2-1`, with 13.9%; and `CCOC(=O)C(C)(C)Oc1ccc(Cl)cc1`, with 92.7%.
Take `Cc1cc(C(C)(C)C)c(O)c(C)c1CC1=NCCN1`: the parasite growth, % of DMSO control came to 80.6%.
The molecule `CC1(CN2CCC(n3c(=O)[nH]c4ccccc43)CC2)OCc2ccccc2-n2cccc21` (stereo not given) came in with a parasite growth, % of DMSO control of 10.9%.
Consider `CNCCCC12CCC(c3ccccc31)c1ccccc12`, for which the parasite growth, % of DMSO control is 16.9%.
